From PubChem BioAssay AID588342 (National Center for Advancing Translational Sciences (NCATS), 2011)
The whole screen tested about 360,000 compounds, of which about 25,000 (6.9%) were called active. Inconclusive results (about 9%) are left out. This is one part of a sample in which actives are shown more often than they occur. Calls come from the whole dose curve; as a rule, active = well fitted inhibition curve with a large enough effect; inconclusive = small, poorly fitted or top-dose-only effect; inactive = flat fitted curve, though single readings scatter.

molecular target: Luciferin 4-monooxygenase (Photinus pyralis) (UniProt P08659); assay: qHTS profiling assay for firefly luciferase inhibitor/activator using purifed enzyme and Km concentrations of substrates (counterscreen for miR-21 project); conditions: purified FLuc, luminescence inhibition; series mostly up to 57.5 µM; activity change, negative = inhibition: at the top concentration; note: nearly all actives have a fitted effect of over 55% in size;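 for activity change, negative = inhibition: plate controls were vehicle for no effect and reference inhibitor for full effect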
Sequence (P08659 whole entry, looked up): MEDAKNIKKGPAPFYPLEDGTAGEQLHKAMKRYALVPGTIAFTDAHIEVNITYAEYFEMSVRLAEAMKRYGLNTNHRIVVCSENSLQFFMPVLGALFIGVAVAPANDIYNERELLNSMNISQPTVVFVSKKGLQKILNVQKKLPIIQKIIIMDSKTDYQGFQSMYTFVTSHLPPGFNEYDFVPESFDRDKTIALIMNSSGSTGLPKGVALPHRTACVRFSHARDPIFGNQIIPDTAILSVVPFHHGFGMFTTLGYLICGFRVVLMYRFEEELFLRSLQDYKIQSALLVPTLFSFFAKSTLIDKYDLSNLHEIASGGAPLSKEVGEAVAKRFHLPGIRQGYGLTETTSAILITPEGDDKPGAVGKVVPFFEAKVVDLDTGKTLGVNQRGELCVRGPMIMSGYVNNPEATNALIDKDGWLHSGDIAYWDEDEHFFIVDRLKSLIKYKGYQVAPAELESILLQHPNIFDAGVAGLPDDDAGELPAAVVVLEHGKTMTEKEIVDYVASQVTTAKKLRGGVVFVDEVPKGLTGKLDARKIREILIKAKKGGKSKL
Summary of the method: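 Purified P. pyralis luciferase (10nM final) with 10uM D-luciferin and 10uM ATP (Km levels) in 50mM Tris acetate pH 7.5, 10mM Mg acetate, 0.01% Tween-20, 0.05% BSA; qHTS 6-point titration, ~60 µM downward; luminescence read.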
Potency is the fitted concentration of half-maximal effect.

| Structure (SMILES) | activity change, negative = inhibition | Potency |
| --- | --- | --- |
| COCCCNC(=O)c1ccc(CNS(=O)(=O)c2ccc(NC(C)=O)cc2)cc1 |  | 16.9 µM (active) |
| CC(OC(=O)c1ccc2ccccc2n1)C(=O)c1ccccc1 (stereo not given) |  | 0.953 µM (active) |
| Cc1ccc(C)c(NC(=O)CCC(=O)NNC(=O)c2cccs2)c1 | -2.71% (inactive) |  |
| CC(=O)c1cccc(NC(=O)Nc2ccc(C)cc2)c1 |  | 4.78 µM (active) |
| COc1ccc(OC)c(NC(=O)Cn2c(=O)n(Cc3ccccc3)c(=O)c3ccccc32)c1 | -0.577% (inactive) |  |
| Cn1nnc2c(N3CCN(c4ccccc4)CC3)ncnc21 | -8.03% (inactive) |  |
| Cc1cccc(S(=O)(=O)c2cn(Cc3ccccc3)c3cc(N4CCOCC4)c(F)cc3c2=O)c1 | -6.65% (inactive) |  |
| CCCCN(C(=O)c1nn(C)c(=O)c2ccccc12)c1c(N)n(CCC)c(=O)[nH]c1=O | 0.567% (inactive) |  |
| CSCCC(NC(=O)c1ccccc1)C(=O)N1CCN(Cc2ccc(Cl)cc2)CC1 (stereo not given) | 4.35% (inactive) |  |
| CSC1=N/C(=C\C=C\c2cccs2)C(=O)S1 |  | 16.9 µM (active) |
| CCc1ccc(NC(=O)N2CCN(C(=O)c3nsc4ccccc34)CC2)cc1 | -10.4% (inactive) |  |
| O=C(O)C(c1ccccc1)N1C(=O)/C(=C\c2ccc(-c3cccc(Cl)c3)o2)SC1=S (stereo not given) | 2.28% (inactive) |  |
| O=S(=O)(NCC(c1ccccc1)N1CCc2ccccc21)c1ccccc1 (stereo not given) | -6.21% (inactive) |  |
| COc1cccc(C(=O)CC(=O)C(=O)Nc2ccc([N+](=O)[O-])cc2C)c1 | -0.0338% (inactive) |  |
| CCC(=O)N1CCc2cc(CNC(=O)Nc3ccccc3Cl)ccc21 | -15.3% (inactive) |  |
| COc1ccc(Nc2ncc(F)c(N3CCOCC3)n2)cc1 |  | 2.39 µM (active) |
| CCOc1ccc(C(=O)Nc2ccc(CN3CCOCC3)cc2)cc1Cl |  | 7.57 µM (active) |
| COc1ccc(C/C(C)=N/NC(=O)c2ccncc2)cc1 | 0.213% (inactive) |  |
| O=C(CSc1nnc(CN2CCCC2)n1-c1ccc(F)cc1)c1ccc2c(c1)OCO2 | 2.79% (inactive) |  |
| Cc1ccc(Cl)cc1NC(=O)/C(C#N)=C\c1cn(Cc2ccc(F)cc2)c2ccccc12 | 0.524% (inactive) |  |
| COc1cccc2cc(C(=O)NCc3ccc(C)cc3)c(=N)oc12 |  | 5.36 µM (active) |
| Cc1ccccc1CNC(=O)CCc1cn(Cc2ccccc2C)c2ccccc12 | -9.27% (inactive) |  |

| Structure (SMILES) | activity change, negative = inhibition | Potency |
| --- | --- | --- |
| COc1ccccc1N=C(C)C1=C(O)COC1=O | 2.19% (inactive) |  |
| CC1CCC2(CC1)N=C(c1ccccc1)C(=O)N2CC(=O)Nc1ccc(F)c(Cl)c1 (stereo not given) | -0.323% (inactive) |  |
| CCOCCCN(C(=O)Cn1nnc(-c2ccc(OC)c(OC)c2)n1)C(CC)C(=O)NC1CCCC1 (stereo not given) | -2.8% (inactive) |  |
| Cc1nc(SCC(=O)N2CC(=O)Nc3ccccc32)c2c(C)c(C)sc2n1 | 1.77% (inactive) |  |
| CCCn1nc(NS(=O)(=O)c2ccc(F)cc2)c2cc3ccccc3nc21 | 1.89% (inactive) |  |
| O=C(c1ccc(NS(=O)(=O)c2ccc3[nH]c(=O)[nH]c3c2)cc1)N1CCCCC1 | -2.18% (inactive) |  |
| CCOc1ccc(N(CC)C(=O)c2noc3c2COc2ccc(C)cc2-3)cc1 | -2.9% (inactive) |  |
| COc1c(Cl)cc(Cl)cc1C(=O)Nc1cccc2cccnc12 | -0.765% (inactive) |  |
| O=C(CCSCc1cccc(F)c1)NCc1ccccc1 | -13.1% (inactive) |  |
| COC(=O)N/N=C/c1ccc(/C=N/NC(=O)OC)cc1 | -3.29% (inactive) |  |
| COc1ccc2[nH]c(=S)cc(C)c2c1 | -15.8% (inactive) |  |
| CCOc1cc(/C=C2\C(=N)N3N=C(C)SC3=NC2=O)ccc1OCCOc1ccccc1 | 1.67% (inactive) |  |
| CC(C)(C)c1ccc(CN2C(=O)c3ccccc3S2(=O)=O)cc1 | -16.2% (inactive) |  |
| CC(=O)c1cccc(NC(=O)c2cc(C)nn2-c2ccccc2)c1 | -9.7% (inactive) |  |
| Cc1ccccc1-n1c(C)cc(/C=C2\NC(=O)NC2=O)c1C |  | 1.9 µM (active) |
| COC(=O)c1c(NC(C)=O)sc(C(=O)Nc2ccccc2OC)c1C | -3.92% (inactive) |  |
| CC(C)(COC(=O)Nc1ccccc1)COC(=O)Nc1ccccc1 | -14.3% (inactive) |  |
| COc1ccc(C2CC(c3cccs3)=NN2c2nc(C)c(C(C)=O)s2)cc1OC (stereo not given) | 2.84% (inactive) |  |
| CCOc1ccc(CNC(=O)c2cccc(Nc3nc4ccccc4n4nnnc34)c2)cc1OC | 0.0001% (inactive) |  |
| Cc1ccc(S(=O)(=O)N2CCN(C(=O)c3ccccc3-c3nc4ccccc4s3)CC2)c(C)c1 | 0.348% (inactive) |  |
| Fc1ccc(CSc2nc(NCc3ccccc3)c3ccccc3n2)cc1 | 4.76% (inactive) |  |
| COc1ccc(CNC(=O)c2cc3cccc(OC)c3oc2=O)cc1 | 1.19% (inactive) |  |

| Structure (SMILES) | activity change, negative = inhibition | Potency |
| --- | --- | --- |
| CC(C)c1ccc(NC(=O)c2ccc3c(O)c(S(=O)(=O)c4ccccc4)c(=O)[nH]c3c2)cc1 |  | 1.51 µM (active) |
| O=C(O)c1cccc(NC(=O)c2cc(-c3cccc(Cl)c3)nc3ccccc23)c1 |  | 16.9 µM (active) |
| Cc1cccc(NS(=O)(=O)c2ccc([N+](=O)[O-])cc2)n1 | -0.788% (inactive) |  |
| O=C(Nc1ccccn1)C1CCN(S(=O)(=O)c2ccc3c(c2)OCCO3)CC1 |  | 19 µM (active) |
| CC(C)CCNC(=O)Cn1c(=O)oc2cc(S(=O)(=O)N3CC(C)CC(C)C3)ccc21 (stereo not given) | 1.69% (inactive) |  |
| COc1ccc(OC)c(NC(=O)CSc2nc3ccccc3nc2N2CCCCC2)c1 | 6.02% (inactive) |  |
| COCCCNC(=O)c1ccc2c(c1)ncn2-c1ccccc1OC | -6.89% (inactive) |  |
| COc1cccc(Cn2cc(/C=N/NC(=O)c3cc(O)cc(O)c3)c3ccccc32)c1 |  | 26.9 µM (active) |
| COc1ccc(OC)c(NC(=O)CN2CCCN(Cc3cc(C)ccc3C)S2(=O)=O)c1 | -1.23% (inactive) |  |
| O=[N+]([O-])c1cc(Br)c(O)c(/C=N/Nc2nc3ccccc3s2)c1 |  | 19 µM (active) |
| CC(=O)NC12CC3CC(C1)CC(C(=O)N1CCN(S(=O)(=O)c4cccs4)CC1)(C3)C2 | 6.36% (inactive) |  |
| Cn1c(=O)c2c(nc(Oc3ccc(C#N)cc3)n2Cc2ccc(Cl)cc2Cl)n(C)c1=O | -3.98% (inactive) |  |
| CCC(=O)Nc1nc(OC)cc(OC)n1 | 3.41% (inactive) |  |
| CCCCN=C1C([N+](=O)[O-])=CC=C2C1=NC1(CCCCC1)N2O |  | inactive |
| Cc1cc2c(c(=O)n1Cc1ccccc1)C1O[C@](CCCCN3C(=O)c4ccccc4C3=O)(Cc3ccccc31)O2 | 4.34% [at 11.5 µM] (inactive) |  |
| O=C(CCN1c2ccccc2Sc2ccccc21)Nc1ccccc1 | -1.69% (inactive) |  |
| COc1ccc(N(C)C(=O)C2CCN(S(=O)(=O)c3cc(Br)cc4c3N(C(C)=O)CC4)CC2)cc1 | -2.94% (inactive) |  |
| COc1ccc2c(c1OC)C(=O)N(c1ncn[nH]1)C2 | 1.33% (inactive) |  |
| Cc1cccc(NC(=O)CN2CCN(C(=O)C3CCN(C(=O)/C=C/c4ccccc4)CC3)CC2)c1C | -18.8% (inactive) |  |
| COC(=O)CNS(=O)(=O)c1ccc(OC)cc1 | -0.286% (inactive) |  |
| CC(=O)Nc1ccc(NC(=O)COc2ccc(-c3ccccc3)cc2)cc1 | -2.67% (inactive) |  |
